Reference: PubChem BioAssay AID588651 (The Scripps Research Institute Molecular Screening Center, 2011)
Active and inactive are the calls of the source. Cut-off read from the data, not from the text of the source: active = inhibition above about 65%; inactive = the rest.

What follows are compounds tested on Fam108b (assay: Fam108b inhibition by ABPP, late-stage follow-up, biochemical, gel-based ABPP, recombinant soluble Fam108b, HTS hits, complex proteome (AID 588651;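 note: Fam108b spiked into mouse brain membrane proteome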)). Details: FP-rhodamine labeling in proteome, at 20 µM, stronger effect = higher value.

inhibition, active:
COc1cccc(C=NNC(=O)c2[nH]c(C)c(C(=O)NN=Cc3cccc(OC)c3O)c2C)c1O 75%
Cc1ccc(S(=O)(=O)N=C2C=C(Sc3ncn[nH]3)C(=O)c3ccccc32)cc1 90%
Cn1c2ccccc2c2cc(C=NNC(=O)c3cc(O)ccc3O)ccc21 80%
Cc1ccc(-c2csc3nc(C(C)C)oc(=O)c23)c(C)c1 90%
Cc1nc2scc(-c3ccc(Cl)cc3)c2c(=O)o1 95%
O=c1oc(-c2ccccc2F)nc2scc(-c3ccccc3)c12 98%

inhibition, inactive:
Clc1ccccc1C(c1ccccc1)(c1ccccc1)n1ccnc1 0%
Cc1cc(C)nc(SCc2ccc(C(=O)NN=Cc3cccc(O)c3O)cc2)n1 30%
Cc1cccc(N=Cc2nc(-c3ccccc3Br)oc2O)n1 10%
Fc1ccc2nc(Nc3nc4cc5c(cc4s3)OCO5)sc2c1 0%
CCc1ccc(S(=O)(=O)N=C2C=C(Sc3ncn[nH]3)C(=O)c3ccccc32)cc1 60%
O=C1NC(=S)/C(=C\c2ccc(-c3ccccc3Cl)o2)S1 0%
O=C(O)C1Nc2ccc(Br)cc2C2C=CCC12 (centres undefined) 0%
CC1CCCCN1S(=O)(=O)c1ccc(C(=O)Nc2ccccc2-c2nc3ccccc3[nH]2)cc1 (centres undefined) 50%
Nc1cc(C(=O)O)c(N)c2c1C(=O)c1ccccc1C2=O 0%
O=[N+]([O-])c1ccc(NN=Cc2ccccc2O)cc1 0%
O=C(NC1CCCCC1)c1sc(=S)n2c1[nH]c(=O)c1ccccc12 0%
CN(c1ccccc1)S(=O)(=O)c1ccc(NC(=O)c2ccc(-c3ccccc3)cc2)cc1 40%
Cc1ccccc1NC1=C/C(=N\S(=O)(=O)c2cccs2)c2ccccc2C1=O 0%
COc1ccc(/C=C2\SC(=S)N(CC(=O)OCC(=O)Nc3cc(Cl)cc(Cl)c3)C2=O)cc1 0%
O=C(NCC1CC1)c1ccc(Nc2nc3ccc(Br)cc3[nH]2)cc1 0%
O=C1C(Cl)=C(Nc2ccc3cn[nH]c3c2)C(=O)c2ccccc21 0%
Brc1csc(C=NNc2nc3ccccc3s2)c1 0%
Cc1ccc2nc(CSc3nc(C)ccc3C#N)[nH]c2c1 50%
Cc1[nH]c2ccccc2c1C=NNC(=O)c1cccc(S(=O)(=O)Nc2cccc(C(F)(F)F)c2)c1 60%
COc1cc(-c2nc(-c3ccc4c(c3)-c3ccccc3S4(=O)=O)c(-c3ccccc3)[nH]2)cc(OC)c1O 40%
CCn1nc([N+](=O)[O-])c(C(C#N)c2nc3cc(C(F)(F)F)ccc3s2)c(Cl)c1=O (centres undefined) 0%
COc1ccc2oc(=O)c(-c3csc(Nc4cccc(O)c4)n3)cc2c1 0%
O=C(O)CCCNc1cc(N2CCN(C(=O)c3ccco3)CC2)c2noc3c2c1C(=O)c1ccccc1-3 40%
Cn1c(O)c(C=NNC(=O)c2cc3ccccc3cc2O)c2ccccc21 35%
CCN(CC)S(=O)(=O)c1cc(NC(=O)COC(=O)c2sc3ccccc3c2Cl)ccc1C 10%
Cc1cc(C(C#N)c2ccc(Cl)cc2)c(Cl)cc1NC(=O)c1cc(I)cc(I)c1O (centres undefined) 50%
CCOC(=O)c1sc(NC(=O)Nc2ccc(Cl)cc2)cc1C 0%
Cc1ccnc(N=Cc2nc(-c3ccccc3Br)oc2O)c1 7%
